Measured values from ChEMBL document CHEMBL3433997, “St. Jude Leishmania screening dataset” (2016).
“And” between values parts separate entries of the source, which are not always exact repeats. Equal entries are not always repeated.

Columns and labels:
Assay type in all cases: functional
[1] = molecular target: Solute carrier family 2, facilitated glucose transporter member 1 (Homo sapiens) (UniProt P11166); test: ST_JUDE_LEISH: Cytotoxicity at 2uM final concentration against transgenic Leishmania Mexicana promastigotes LmGLUT1 that are glucose transport deficient and complemented with the human glucose transporter GLUT1. Activity is measured by DNA content using SYBR green in vitro
Sequence of Solute carrier family 2, facilitated glucose transporter member 1 (Homo sapiens) (P11166 whole entry): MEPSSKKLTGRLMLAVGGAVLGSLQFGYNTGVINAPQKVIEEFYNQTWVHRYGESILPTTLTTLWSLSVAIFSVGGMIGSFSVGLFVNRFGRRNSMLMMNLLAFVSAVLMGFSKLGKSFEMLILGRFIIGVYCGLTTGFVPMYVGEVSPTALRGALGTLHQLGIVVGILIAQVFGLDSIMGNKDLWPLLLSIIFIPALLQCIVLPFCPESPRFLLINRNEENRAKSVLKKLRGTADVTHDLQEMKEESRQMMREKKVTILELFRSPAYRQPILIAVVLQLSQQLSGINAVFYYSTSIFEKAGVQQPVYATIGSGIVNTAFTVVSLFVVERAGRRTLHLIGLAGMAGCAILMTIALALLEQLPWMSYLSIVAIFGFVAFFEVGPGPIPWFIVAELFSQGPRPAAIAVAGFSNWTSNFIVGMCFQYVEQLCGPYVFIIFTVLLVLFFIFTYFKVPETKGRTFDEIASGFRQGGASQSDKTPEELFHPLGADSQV

[2] = molecular target: Hexose transporter 1 (Plasmodium falciparum) (UniProt O97467); test: ST_JUDE_LEISH: Cytotoxicity at 2uM final concentration against transgenic Leishmania Mexicana promastigotes LmPfHT that are glucose transport deficient and complemented with the Plasmodium falciparum hexose transporter. Activity is measured by DNA content using SYBR green in vitro
[3] = molecular target: Glucose transporter (Leishmania mexicana) (UniProt O61059); test: ST_JUDE_LEISH: Cytotoxicity at 2uM final concentration against transgenic Leishmania Mexicana promastigotes LmGT2 that are glucose transport deficient and complemented with the L. Mexicana glucose transporter 2. Activity is measured by DNA content using SYBR green in vitro

| SMILES | inhibition [1] | inhibition [2] | inhibition [3] |
| --- | --- | --- | --- |
| CC(=O)C1(c2ccccc2)CCN(CCC2(c3ccc(Cl)c(Cl)c3)CN(C(=O)C3CCCC3)CCO2)CC1 (centres undefined) | 4.09% | 3.1% | 0.75% |
| O=C(NC1CCC(CN2CCC(c3c[nH]c4ccccc34)CC2)CC1)c1cc2ccccc2o1 (centres undefined) | 2.54% | 0.9% | -2.2% |
| CN1CCN(c2ccc3[nH]c(-c4ccc5[nH]c(-c6ccc(O)cc6)nc5c4)nc3c2)CC1 | 4.92% | 5.09% | 2.92% |
| CC(=O)C1(c2ccccc2)CCN(CCC2(c3ccc(Cl)c(Cl)c3)CN(C(=O)C3CCCCC3)CCO2)CC1 (centres undefined) | 4.85% | 2.27% | 3.92% |
| Cc1cc(O)cc2c(C3CCN(CC4CCC(NC(=O)/C=C/c5ccccc5Cl)CC4)CC3)c[nH]c12 (centres undefined) | 4.47% | 4.35% | 3.52% |
| O=C1Nc2cccc3c2C1(CCCCCN1CC=C(c2c[nH]c4ccccc24)CC1)CCC3 (centres undefined) | 14.1% | 10.6% | 12.8% |
| O=C(CCc1ccc(Cl)cc1Cl)NC1CCC(CN2CCC(c3c[nH]c4ccccc34)CC2)CC1 (centres undefined) | 1.11% and 15.9% | -0.14% and 8.88% | -2.05% and 8.96% |
| C=C[C@H]1CN2CC[C@H]1C[C@H]2[C@H](O)c1cc(-c2ccc(Cl)cc2)nc2ccc(OC)cc12 | 1.16% | 1.72% | 1.31% |
| OC(CNC1CCCCCCC1)c1ccc(Cl)c(Cl)c1 (centres undefined) | 1.96% | 2.06% | 2.43% |
| O=C(Nc1ccc(CN2CCC(c3c[nH]c4ccc(O)cc34)CC2)cc1)c1ccc(-c2ccccc2)cc1 | 5.73% | 3.85% | 5.18% |
| CC(=O)Nc1ccc(CN2CCC(N(C)c3cc(NC(=O)c4cccs4)ccn3)CC2)cc1 | -1.53% | 0.83% | -0.48% |
| OC1(CNCc2ccccc2)CCN(CCc2c[nH]c3ccc(F)cc23)CC1 | 4.9% | 8.31% | 5.83% |
| COc1cc2c(c(OC)c1OC)C[C@H]1c3c(cc4c(c3-2)OCO4)CCN1C | -0.22% | 1.49% | 1.06% |
| COCC(=O)N(Cc1ccccc1-c1cccc(CNCCc2ccccc2)c1)C1CCN(Cc2ccccc2)CC1 | 0.81% | 0.92% | 3.9% |
| COc1ccc2nc(-c3ccc(F)cc3)cc([C@@H](O)[C@@H]3C[C@@H]4CCN3CC4C=NO)c2c1 (some centres undefined) | 4.55% | 4.75% | 3.7% |
| CCOc1ccc(Br)cc1/C=C/C(=O)Nc1ccc2c(c1)C1CCC2N1C (centres undefined) | 2.58% | 0.43% | 3.45% |
| CNCCN(C)C(=O)Oc1c(Cl)c(C)nc(C)c1-c1ccc(Oc2ccc(OC(F)(F)F)cc2)cc1 | 4.11% | 4.04% | 4.28% |
| COc1ccc(CN(C2CC2)C(C)C(=O)c2[nH]c(C)c(C(C)=O)c2C)cc1 (centres undefined) | -1.09% | 1.96% | -1.15% |
| CC(C)CNCc1ccc(-c2cccc(CN(C(=O)Nc3ccccc3)C3CCN(Cc4ccccc4)CC3)c2)cc1 | 0.61% | -0.02% | -1.04% |
| O=C(/C=C/c1ccc2ccccc2c1)NC1CCC(CN2CCC(c3c[nH]c4ccccc34)CC2)CC1 (centres undefined) | 1.06% | 1.84% | 3.4% |
| CC[C@H]1CN2CC[C@H]1C[C@H]2[C@H](O)c1cc(-c2cccc(Cl)c2)nc2ccc(OC)cc12 | 9.7% | 9.03% | 10.7% |
| Cc1cc(NC(=O)[C@H](CC(C)C)Nc2ccc(C#N)c3ccccc23)ccc1F | 0.56% | 2.4% | -0.16% |
| COC(=O)c1ccc(CC(C)NCC(O)c2ccc(Cl)c(Cl)c2)cc1 (centres undefined) | 6.46% | 3.9% | 5.96% |
| COc1cccc(C=CC(=O)NC2CCC(CN3CCC(c4c[nH]c5ccccc45)CC3)CC2)c1OC (centres undefined) | 1.83% | 2.37% | 14.2% |

| SMILES | inhibition [1] | inhibition [2] | inhibition [3] |
| --- | --- | --- | --- |
| N#Cc1ccc(N(CCCO)Cc2ccccc2C(F)(F)F)cc1C(F)(F)F | -1.34% | -1.78% | -0.99% |
| O=[N+]([O-])c1ccc(Oc2c(Cl)cc(S(=O)(=O)NC3CCC(CN4CCC(c5c[nH]c6ccccc56)CC4)CC3)cc2Cl)c(Cl)c1 (centres undefined) | 2.41% | 0.39% | -1.14% |
| COCCNCc1ccc(-c2cccc(CN(C(=O)CCC3CCCC3)C3CCN(Cc4ccccc4)CC3)c2)cc1 | -4.16% | 1.28% | -1.05% |
| COc1ccc(CC(C)NCC(O)c2ccc(Cl)c(Cl)c2)cc1 (centres undefined) | 0.41% | -0.07% | -2.6% |
| CC[C@H]1CN2CCc3cc(OC)c(OC)cc3[C@@H]2C[C@@H]1C[C@H]1NCCc2c1cc(OC)c(O)c2Cl | 94.8% | 98.3% | 89.3% |
| CN1CCC(COC(=O)C(O)(c2ccccc2)c2ccccc2)C1 (centres undefined) | 2.1% | -0.69% | -0.38% |
| CC[C@H]1CN2CC[C@H]1C[C@@H]2[C@@H](OC(=O)c1ccc(Cl)cc1)c1ccnc2ccc(OC)cc12 | 1.77% | 0.13% | -1.41% |
| CN(c1cc(NC(=O)c2cccs2)ccn1)C1CCN(Cc2ccccc2)CC1 | 0.59% | 3.13% | 2.09% |
| O=C(Nc1ccc(Oc2ccccc2)cc1)NC1CCC(CN2CCC(c3c[nH]c4ccccc34)CC2)CC1 (centres undefined) | 1.21% | 0.51% | -0.05% |
| c1ccc2c(NCCCCCCNc3c4ccccc4nc4ccccc34)c3ccccc3nc2c1 | 5.54% | 6.29% | 4.31% |
| Cn1c(C2CC3CCC(C2)N3CC2CCC(NC(=O)/C=C/c3ccc(Cl)c(Cl)c3)CC2)nc2ccccc21 (centres undefined) | 4.11% | 3.19% | 2.69% |
| Cc1ccc(C)c(N2CCN(Cc3ccccc3O)CC2)c1 | 0.11% | 1.02% | 2.41% |
| CC(Cc1ccc(CSC(C)C)cc1)NCC(O)c1cccc(Cl)c1 (centres undefined) | 3.54% | 3.54% | 3.37% |
| CC(C)(C)c1ccc(Cn2nc(C(=O)N3CCN(C(=O)C4CCCO4)CC3)c3ccccc32)cc1 (centres undefined) | 0.73% | 0.1% | -3.52% |
| CC(Cc1ccc(OCCOc2ccccc2)cc1)NCC(O)c1cccc(C(F)(F)F)c1 (centres undefined) | 1.79% | 3.83% | 4.17% |
| CC(=O)C1(c2ccccc2)CCN(CCC(NC(=O)c2cc(C(F)(F)F)cc(C(F)(F)F)c2)c2ccc(Cl)c(Cl)c2)CC1 (centres undefined) | -0.39% | 0.71% | 5.98% |
| O=C(C=Cc1ccc(F)c(Br)c1)NC1CCC(CN2CCC(c3c[nH]c4ccccc34)CC2)CC1 (centres undefined) | 0.26% and 5.78% | -0.2% and 4.24% | -1.48% and 3.84% |
| O=C1Nc2cccc3c2C1(CCCCN1CC=C(c2c[nH]c4ncccc24)CC1)CCC3 (centres undefined) | 5.83% | 4.08% | 3.96% |
| CS(=O)(=O)Nc1ccc2c(C3CCN(CC4CCN(C(=O)/C=C/c5ccc(Cl)c(Cl)c5)CC4)CC3)c[nH]c2c1 | -0.41% | 0.85% | -2.09% |
| O=C(O)c1ccc2nc(-c3ccc(-c4ccccc4)cc3)n(C3CCN(Cc4ccc(-c5ncc[nH]5)cc4)CC3)c2c1 | 9.41% | 8.89% | 8.84% |
| Cc1[nH]c2cc(F)ccc2c1C1=CCN(CCCCC2(C)C(=O)Nc3ccccc32)CC1 (centres undefined) | 2.11% | 1.23% | 0.15% |
| COc1ccc(N(c2nc(-c3cc(Cl)ccc3Cl)cs2)C2CCNCC2)cc1 | 0.66% | -0.12% | 1.62% |
| CC(C)CNCc1cccc(-c2cccc(CN(C(=O)Nc3ccccc3)C3CCN(Cc4ccccc4)CC3)c2)c1 | 1.9% | 1.81% | 5.06% |
| CS(=O)(=O)Nc1ccc2[nH]cc(C3CCN(CC4CCN(C(=O)/C=C/c5ccc(Cl)c(Cl)c5)CC4)CC3)c2c1 | 4.43% | 3.49% | 4.09% |
